For 13 compounds, Potency results are on record in PubChem BioAssay (NCATS).

Results filed as inconclusive are left out. Activity calls are given as the source filed them. Calls come from the whole dose curve; as a rule, active = well fitted curve in the direction sought with a large enough effect; inconclusive = small, poorly fitted or top-dose-only effect, or another doubt; inactive = no such curve, though single readings can be large; an effect the other way counts as inactive or inconclusive.

Assay [1] deals with Furin (Homo sapiens) (UniProt P09958). In words: Furin counterscreen qHTS for Zika virus inhibitors (AID 1347149). Note: nearly all actives have a fitted effect of over 70% in size. Note: potency is the fitted concentration of half-maximal effect. In short, it runs like this: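 Fluorogenic cleavage of BOC-RVRR-AMC (2 microM final, Km ~15 µM) was monitored (ex 340, em 450 nm) at 37C after 15 min RT preincubation of 5 nM furin with compounds in HEPES pH 7.0 buffer with CaCl2 and Triton X-100. Percent inhibition was fitted to a 4-parameter Hill curve.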
Sequence of Furin (Homo sapiens) (P09958 whole entry, looked up): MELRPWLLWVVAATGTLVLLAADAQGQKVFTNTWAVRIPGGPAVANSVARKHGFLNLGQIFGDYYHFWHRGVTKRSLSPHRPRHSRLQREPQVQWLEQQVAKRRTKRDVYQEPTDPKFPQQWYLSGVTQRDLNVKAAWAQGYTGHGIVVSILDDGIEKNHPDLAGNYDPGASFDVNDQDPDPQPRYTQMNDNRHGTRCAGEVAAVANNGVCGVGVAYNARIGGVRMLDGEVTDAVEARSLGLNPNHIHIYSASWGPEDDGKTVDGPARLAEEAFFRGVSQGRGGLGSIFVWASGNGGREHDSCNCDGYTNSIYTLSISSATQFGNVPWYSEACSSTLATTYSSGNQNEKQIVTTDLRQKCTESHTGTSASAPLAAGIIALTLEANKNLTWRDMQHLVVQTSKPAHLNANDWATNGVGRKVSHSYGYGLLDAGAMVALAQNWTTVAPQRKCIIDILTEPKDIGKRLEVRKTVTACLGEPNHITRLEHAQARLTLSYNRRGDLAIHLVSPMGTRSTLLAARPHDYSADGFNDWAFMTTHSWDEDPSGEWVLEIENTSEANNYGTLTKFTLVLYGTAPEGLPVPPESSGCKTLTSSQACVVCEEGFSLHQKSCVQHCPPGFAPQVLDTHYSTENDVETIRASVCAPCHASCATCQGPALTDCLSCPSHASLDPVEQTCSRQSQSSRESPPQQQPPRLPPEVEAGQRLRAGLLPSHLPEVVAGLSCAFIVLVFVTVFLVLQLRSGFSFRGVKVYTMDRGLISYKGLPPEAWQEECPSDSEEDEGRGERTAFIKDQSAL
For orientation: Counterscreens check selectivity or assay interference.

For assay [2], the system named is Zika virus NS2B-NS3 protease (linked construct). As to the kind of experiment: Confirmatory screen NINDS AMC qHTS for Zika virus inhibitors (AID 1347152). Note: nearly all actives have a fitted effect of over 70% in size. Note: potency is the fitted concentration of half-maximal effect. In short, it runs like this: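 In this dose-response qHTS, AMC release from 10 microM Bz-Nle-KRR-AMC by 1 nM linked protease is measured over 15 minutes (about 20% conversion) at pH 8.0. Percent inhibition is fitted to a 4-parameter Hill curve.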

Assay [3] relates to Zika virus NS2B-NS3 protease (unlinked complex). As to the kind of experiment: Confirmatory screen GU AMC qHTS for Zika virus inhibitors (AID 1347153). Note: nearly all actives have a fitted effect of over 70% in size. Note: potency is the fitted concentration of half-maximal effect. In short, it runs like this: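 Noncovalent NS2B hydrophilic domain/NS3 protease complex (25 nM) in 10 mM Tris-HCl pH 8.0, 0.01% Tween 20 was preincubated 15 min at room temperature with compounds. Then 10 µM AMC substrate (Km 18.3 µM) was added; fluorescence was read over 15 min and fitted to a 4-parameter Hill equation.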
(In general: In qHTS, concentration-response curves come from the screen itself.)

Assay [4] can be described thus: Tertiary RLuc qRT-PCR qHTS assay for Zika virus inhibitors (AID 1347169). Note: top concentration of the series differs between compounds; nearly all actives have a fitted effect of over 55% in size. In short, it runs like this: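 Orthogonal cell-based infection assay using recombinant ZIKV-RLuc (Cambodian) in Vero cells; compound added prior to virus at MOI 1-2. Incubation lasts 48-72 hrs at 37 degrees C before live-cell Renilla substrate is added and luminescence measured.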
Assay [5] in a line: Confirmatory screen GU Rhodamine qHTS for Zika virus inhibitors qHTS (AID 1347157). Note: nearly all actives have a fitted effect of over 70% in size. Note: potency is the fitted concentration of half-maximal effect. In short, it runs like this:
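Percent inhibition derives from the 15-min fluorescence change (ex 480, em 540 nm), normalized to no-enzyme and no-inhibitor wells. Reactions contained 25 nM NS2B-NS3 complex and 1.5 microM substrate in 10 mM Tris-HCl pH 8.0.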

A short description of assay [6]: ZIKV-mCherry secondary qHTS for Zika virus inhibitors (AID 1347158). Note: top concentration of the series differs between compounds. The method in brief:
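Vero cells, 5,000/well, plated overnight at 37 °C, then compound added and infected with recombinant ZIKV-mCherry at MOI 1 for 48-72 h. PFA-fixed, Hoechst nuclear stain, high-content imaging; cells with mCherry intensity above 450 RFU scored infected, reported as percent infection.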

Assay [7] in a line: Confirmatory screen NINDS Rhodamine qHTS for Zika virus inhibitors (AID 1347161). Note: potency is the fitted concentration of half-maximal effect; nearly all actives have a fitted effect of over 60% in size. The method in brief: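 Rhodamine110-peptide cleavage (1.5 µM substrate) by 25 nM linked NS2B-NS3 enzyme at pH 8.0 (Tris, Tween 20), after 15 min RT preincubation with compounds; 15-min fluorescence change normalized to controls and Hill-fitted.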
The subject of assay [8] is Zika virus NS2B-NS3 protease (linked). In words: 384 well plate NINDS AMC confirmatory qHTS for Zika virus inhibitors (AID 1347163). Note: nearly all actives have a fitted effect of over 50% in size. Note: potency is the fitted concentration of half-maximal effect. The method in brief:
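Linked protease 5/30/60 nM final; cpds up to 1 mM final, ~15 min preinc. Substrate Ac-VKTGKR-AMC 30 microM final. RT, dark, 25 min; FI ex 355/em 460; normalized to no-enzyme/no-inhibitor ctrls.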

Assay [9] deals with Zika virus NS2B-NS3 protease (linked construct). In words: 384 well plate NINDS Rhodamine confirmatory qHTS for Zika virus inhibitors (AID 1347164). Note: potency is the fitted concentration of half-maximal effect; nearly all actives have a fitted effect of over 65% in size. The method in brief:
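Compounds are incubated about 15 minutes with linked protease (5, 30 or 60 nM final). Rhodamine 110-tagged Ac-LKRR substrate (10 microM final) is added and fluorescence measured after 25 minutes.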

Assay [10] can be described thus: Vero cells viability qHTS for Zika virus inhibitors (AID 1347167). The method in brief:
(§1)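 Counter-screen for cytotoxicity of hits from NS2B-NS3 protease qHTS. Overnight-attached cells (2.5 x 10^5 cells/mL, DMEM/4% FBS) were dosed in titration, incubated 24 to 48 hours, then assayed by CellTiter Glo.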

Assay [11] in a line: HepG2 cells viability qHTS for Zika virus inhibitors (AID 1347168). The method in brief:
as §1

Assay [12] in a line: Primary qHTS for small molecule stabilizers of the endoplasmic reticulum resident proteome: Secreted ER Calcium Modulated Protein (SERCaMP) assay (AID 1508630). The method in brief:
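GLuc-SERCaMP-expressing SH-SY5Y cells, pretreated 16 h with compound, are challenged with thapsigargin to empty ER calcium stores; after 4 h, coelenterazine is added directly to the medium and luminescence is imaged.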

With `CS(=O)(=O)c1ccc(Nc2ccc3c(c2)OCO3)c([N+](=O)[O-])c1`, the Potency entry in assay [1], in [2], in assay [3] and in assay [4] was “inactive” each time.
With `Cc1ccc2nc(-c3ccc(N=Nc4cc(S(=O)(=O)O)c5ccccc5c4O)cc3)sc2c1S(=O)(=O)O`, the Potency in assay [1] was 59.1 µM (active); in assay [5], 3.16 µM (active); in [7] it was 2.82 µM (active); in assay [9] it was 15.8 µM (active). For the same compound, the Potency entry in assay [6], in assay [8] and in assay [4] was “inactive” each time.
As to `O=C(O)c1ccc(C2Nc3ccccc3-c3nnc(SCc4ccc(Cl)cc4)nc3O2)cc1` (stereo not drawn), the Potency entry in assay [1], in assay [6] and in assay [4] was “inactive” throughout. Besides, the Potency in assay [5] is 20 µM (active); in [7], 15.8 µM (active); in assay [8], 316 µM (active); in assay [9], 89.1 µM (active).
In the case of `O=C(O)c1cccc(-c2ccc(OC(F)(F)F)cc2)c1`, the Potency entry in assay [1], in assay [2], in assay [6] and in assay [4] was “inactive” in each case.
In the case of `COc1ccccc1N1CCN(CCn2c(=O)c3c(c4ccccc4n3C)n(C)c2=O)CC1`, the results for the Potency in assay [1], in assay [2] and in assay [3] were 24.1 µM (active), 27.1 µM (active) and 24.1 µM (active), respectively. Moreover, the Potency result in [10], in assay [11], in [4] and in assay [12] was “inactive” throughout.
As for `Nc1cc(N)c(N=Nc2ccc(S(=O)(=O)Nc3nccs3)cc2)cc1N=Nc1ccc(S(=O)(=O)Nc2nccs2)cc1`, the Potency in [1] is 39.8 µM (active); in assay [2] it was 12.6 µM (active); in assay [7] it was 3.55 µM (active); in assay [8], 63.1 µM (active); in [9], 20 µM (active). Also, the Potency result in assay [4] was “inactive”.
With `Cc1ccc(C(=O)Nc2ccc(C(=O)OCc3cc(=O)n4c5c(sc4n3)CCCC5)cc2)cc1`, the Potency in assay [1] is 41.8 µM (active). In [5], the Potency result is “inactive”.
As for `O=C(O)COc1ccc(-c2nccc3c2C(=O)N(Cc2cccc(C(F)(F)F)c2)CC(CNC(=O)c2cccc(Cl)c2)O3)cc1` (stereo not drawn), the Potency result in assay [1] and in assay [4] was “inactive” in each case. Besides, the Potency was 49.4 µM (active) in [3] and 22.4 µM (active) in assay [9].
As for `O=C(O)c1ccc(-c2cc(C(F)(F)F)ccc2Cl)cc1`, the Potency result in assay [1], in assay [2] and in assay [6] was “inactive” throughout.
For the compound `Cc1ncccc1OCC1CN(Cc2cccc(C(F)(F)F)c2)C(=O)c2c(ccnc2-c2ccc(OCC(=O)O)cc2)O1` (stereo not drawn), the Potency entry in [1], in assay [2], in assay [3] and in assay [4] was “inactive” throughout.
For the compound `O=C(O)c1ccc(-c2ccc(C(F)(F)F)cc2)cc1`, the Potency entry in [1], in assay [2], in [3] and in assay [4] was “inactive” each time.
With `Cc1ccc(NC(=O)c2ccc3c(O)c(S(=O)(=O)c4ccc(Cl)cc4)c(=O)[nH]c3c2)cc1`, the Potency entry in assay [1], in assay [6] and in [4] was “inactive” throughout. In addition, the Potency in assay [5] was 22.4 µM (active); in assay [7], 6.31 µM (active); in assay [8], 251 µM (active); in [9] it was 35.5 µM (active).
Turning to `O=C(O)c1ccc(-c2ccc(OC(F)(F)F)cc2)cc1`, the Potency entry in assay [1], in [2], in [3] and in assay [4] was “inactive” throughout.
